CBX7 AlphaScr: CBX7 chromodomain binding inhibitors, primary screen, biochemical, AlphaScreen; Chromobox protein homolog 7 (Homo sapiens), O95931; AlphaScreen His6-CBX7 / biotin-H3K27me3 peptide binding; active compounds read low; normalised signal (fraction of DMSO) (test concentration not listed); 66,000 tested, 1.1% active; AID 1224903, 2016; in the data active means normalised signal below about 0.5
Target sequence (O95931 whole entry, looked up): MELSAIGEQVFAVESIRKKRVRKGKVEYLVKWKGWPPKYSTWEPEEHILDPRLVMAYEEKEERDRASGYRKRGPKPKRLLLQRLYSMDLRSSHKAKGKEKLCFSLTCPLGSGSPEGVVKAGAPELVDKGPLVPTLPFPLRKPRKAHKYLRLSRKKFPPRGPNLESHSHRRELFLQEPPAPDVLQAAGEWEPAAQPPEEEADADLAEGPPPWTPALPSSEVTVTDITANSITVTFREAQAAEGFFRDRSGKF
* hit, by the source's call. The sample as a whole holds a higher share of hits than the screen did.

SMILES	CBX7 AlphaScr
COc1cccc(C2CC(c3ccc(Br)cc3)Nc3ncnn32)c1OC (stereo not given)	0.97
CCCNC(=O)Cn1cnc2sc(C(=O)Nc3ccccc3F)c(C)c2c1=O	0.98
Cc1cccn2cc(-c3cccc(NS(=O)(=O)c4ccc(F)cc4)c3)nc12	1.2
COc1ccc(-c2nn(C)c3sc(C(=O)Nc4ccc(Br)cc4C)cc23)cc1OC	1.1
Cc1ccc(N2C(=O)CC(NCCc3ccc(Cl)cc3)C2=O)cc1 (stereo not given)	1.1
CCc1nnc(NC(=O)c2ccc(S(=O)(=O)N(C)Cc3ccccc3)cc2)o1	0.43*
CCCn1c(SCCOc2ccc(OC)cc2)nc2ccccc21	1.1
CC1CCN(Cc2cc(Cl)c(O)c3ncccc23)CC1	0.0029*
C=CCNC(=O)c1cc(=O)[nH]c2ccc(S(=O)(=O)N3CCCCC3C)cc12 (stereo not given)	0.99
COc1ccc(CNc2ccc3c(c2)nc(C)n3Cc2ccccc2)cc1	0.35*
O=C1c2ccccc2C(=O)N1c1cccc(-c2csc(Nc3ccc(Oc4ccccc4)cc3)n2)c1	0.74
CC(=O)Nc1cc(C)nn1-c1nc2ccccc2n1C	0.96
O=C(Nc1c2c(nc3c1CCC3)CCCC2)c1ccccn1	0.14*
C#CCOc1ccc(-c2nnc(Nc3ccc(OCC(N)=O)cc3)c3ccccc23)cc1	0.82
O=C(NCCN1CCc2ccccc2C1)c1cc(=O)[nH]c2ccc(S(=O)(=O)N3CCCCC3)cc12	0.98
Cc1cccn2c(Nc3ccc4c(c3)OCCO4)c(-c3cccc(Cl)c3)nc12	0.76
Cc1cccc(-c2nc(Oc3ccc(C#N)cc3)c3ccccc3n2)c1	1.1
Cc1cc2ncn(CC(O)COCC3CC=CCC3)c2cc1C (stereo not given)	0.65
COc1cccc(-c2nc(CS(=O)(=O)CC(=O)Nc3ccc(Br)c(C)c3)c(C)o2)c1	1
Oc1ccc(-c2nc(-c3ccc(F)cc3)c(-c3ccc(F)cc3)[nH]2)cc1	1.2
COc1ccc(NC(=O)c2c(NCc3cccnc3)sc3c2CCCC3)c(OC)c1	0.31*
CCc1nnc(NC(=O)c2ccc(S(=O)(=O)N3CCCC3)cc2)o1	0.45*
COC(=O)c1c[nH]n2c(NC3CCCCCC3)c(-c3cccc(OC)c3)nc12	0.5*
O=C(Nc1cccc2cccnc12)c1ccccc1O	1
CCCCNC(=O)C1CC(=O)N(CCc2ccccc2)C1 (stereo not given)	1
SMILES	CBX7 AlphaScr
O=C(NCc1ccccc1)c1cc(-c2ccc(Br)cc2)nc2ccccc12	0.84
O=C(CSc1nccn1-c1ccc(F)cc1)Nc1cccc(Cl)c1	0.67
CCC(C)NC(=O)c1nn2c(C(F)(F)F)cc(-c3ccc(C)cc3)nc2c1Cl (stereo not given)	1.1
COc1ccc(C(=O)NCc2nnc(SCC(=O)Nc3cc(C)on3)o2)cc1OC	0.96
Cc1ccc(S(=O)(=O)c2nc(C)oc2NCc2ccccc2)cc1	1
O=C(CSc1nccn1-c1ccc(Cl)cc1)Nc1cccc(Cl)c1	0.55
c1cnc2c(SCC3CCOCO3)cccc2c1 (stereo not given)	1.1
COc1ccccc1-n1c(-c2ccc(C)cc2)cc2c1CC(C)(C)CC2=O	0.32*
Cc1ccc(S(=O)(=O)Nc2nc3ccccc3nc2N2CCN(C)CC2)cc1	1
COc1ccccc1-c1c(C)nn2c(NCc3cccnc3)cc(C)nc12	1.1
Cc1ccc(-c2csc(N3CCN(Cc4ccc5c(c4)OCO5)CC3)n2)cc1	0.88
Cc1ccn2c(Nc3ccc(C(C)C)cc3)c(-c3ccsc3)nc2c1	1
CCc1ccccc1NC(=O)CSc1nc2nc(C)c(Cc3ccccc3C)c(C)n2n1	0.92
O=C(NCc1ccccc1)C1CCCN(C(=O)c2cnn(-c3ccccc3)c2-n2cccc2)C1 (stereo not given)	1.2
COc1ccc(-c2noc(CCC(=O)Nc3cccc(C)n3)n2)cc1	0.93
O=C1Nc2ccccc2Oc2cc([N+](=O)[O-])cc(Oc3cccc(Cl)c3)c21	0.37*
N#Cc1nc(-c2ccc(F)cc2)oc1N1CCCCCC1	0.79
CCc1cc(-c2[nH]ncc2Oc2ccccc2)c(O)cc1OC	0.66
Cc1ccccc1Nc1c(-c2cccc(Cl)c2)nc2cccc(C)n12	1
COc1ccc(CCNc2oc(COc3cccc(C)c3)nc2C#N)cc1OC	0.46*
CC1CCc2oc3ccc(NS(=O)(=O)c4cccs4)cc3c2C1 (stereo not given)	0.64
Cc1ccc2nc(-c3ccccn3)c(NC3CCCC3)n2c1	0.12*
c1cncc(-c2nc3ccccc3[nH]2)c1	1.2
COc1ccc(NC(=O)Cn2nc(Cc3cccnc3)c3ccccc3c2=O)cc1	0.99
O=C(Nc1ccc(Br)cc1)C1CCCN(S(=O)(=O)c2cccs2)C1 (stereo not given)	1
Cc1cc2ncn(C(C)c3ccccc3)c2cc1C (stereo not given)	1
CCOC(=O)CNS(=O)(=O)c1ccc2[nH]cc(C(=O)O)c(=O)c2c1	0.71
O=C(CC1(O)C(=O)N(CCc2ccccc2)c2ccc(Br)cc21)c1ccccc1 (stereo not given)	0.63
